Experimental data published in paper PMC5540273 (PLoS ONE, 2017).
Read-outs that look alike come from different tables or passages of the source.

Columns and labels:
FYN = conditions: concentration: 1 μM,replicates: in singlicate; n = 1
GAK = conditions: concentration: 1 μM,replicates: in singlicate; n = 1
GCN2(Kin.Dom.2,S808G) = system: T1, GCN2(Kin.Dom.2,S808G); conditions: concentration: 1 μM,replicates: in singlicate; n = 1
T1 construct: gene EIF2AK4

GRK1 = conditions: concentration: 1 μM,replicates: in singlicate; n = 1
GRK2 = system: T2, GRK2; conditions: concentration: 1 μM,replicates: in singlicate; n = 1
T2 construct: gene ADRBK1

GRK3 = system: T3, GRK3; conditions: concentration: 1 μM,replicates: in singlicate; n = 1
T3 construct: gene ADRBK2

GRK4 = conditions: concentration: 1 μM,replicates: in singlicate; n = 1
GRK7 = conditions: concentration: 1 μM,replicates: in singlicate; n = 1
GSK3A = conditions: concentration: 1 μM,replicates: in singlicate; n = 1
GSK3B = conditions: n = 1
HASPIN = system: T4, HASPIN; conditions: concentration: 1 μM,replicates: in singlicate; n = 1
T4 construct: gene GSG2

HCK = conditions: concentration: 1 μM,replicates: in singlicate; n = 1
HIPK1 = conditions: concentration: 1 μM,replicates: in singlicate; n = 1
HIPK2 = conditions: concentration: 1 μM,replicates: in singlicate; n = 1
HIPK3 = conditions: concentration: 1 μM,replicates: in singlicate; n = 1
HIPK4 = conditions: concentration: 1 μM,replicates: in singlicate; n = 1
HPK1 = conditions: concentration: 1 μM,replicates: in singlicate; n = 1
HUNK = conditions: concentration: 1 μM,replicates: in singlicate; n = 1
ICK = conditions: concentration: 1 μM,replicates: in singlicate; n = 1
IGF1R = conditions: concentration: 1 μM,replicates: in singlicate; n = 1
[1] = concentration: 1 μM,replicates: in singlicate
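Also: KINOMEscan kinase panel screen.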

Compound: Cc1ccn2nc(-c3ccc(F)cc3)c(-c3ccncc3)c2c1.Cl [GW457859]
- %Inh (FYN): 0%
- %Inh (GAK): 0%
- %Inh (GCN2(Kin.Dom.2,S808G)): 0%
- %Inh (GRK1): 0%
- %Inh (GRK2): 0%
- %Inh (GRK3): 40%
- %Inh (GRK4): 0%
- %Inh (GRK7): 59%
- %Inh (GSK3A): 9%
- %Inh (GSK3B; [1]): 0%
- %Inh (HASPIN): 32%
- %Inh (HCK): 10%
- %Inh (HIPK1): 0%
- %Inh (HIPK2): 0%
- %Inh (HIPK3): 0%
- %Inh (HIPK4): 0%
- %Inh (HPK1): 12%
- %Inh (HUNK): 52%
- %Inh (ICK): 0%
- %Inh (IGF1R): 0%

Compound: FC(F)(F)c1cc(Br)cc(Nc2nccc(-c3cnn4ncccc34)n2)c1 [GW810578]
- %Inh (FYN): 0%
- %Inh (GAK): 20%
- %Inh (GCN2(Kin.Dom.2,S808G)): 12%
- %Inh (GRK1): 7%
- %Inh (GRK2): 14%
- %Inh (GRK3): 8%
- %Inh (GRK4): 0%
- %Inh (GRK7): 10%
- %Inh (GSK3A): 90.4%
- %Inh (GSK3B; [1]): 89%
- %Inh (HASPIN): 0%
- %Inh (HCK): 12%
- %Inh (HIPK1): 99.1%
- %Inh (HIPK2): 99.4%
- %Inh (HIPK3): 97.9%
- %Inh (HIPK4): 76%
- %Inh (HPK1): 13%
- %Inh (HUNK): 0%
- %Inh (ICK): 97.8%
- %Inh (IGF1R): 0%

Compound: CCN1CCN(CCCC(=O)Nc2n[nH]c3nc(-c4ccc(O)cc4)c(Br)cc23)CC1 [SB-731579]
- %Inh (FYN): 4%
- %Inh (GAK): 0%
- %Inh (GCN2(Kin.Dom.2,S808G)): 0%
- %Inh (GRK1): 0%
- %Inh (GRK2): 0%
- %Inh (GRK3): 25%
- %Inh (GRK4): 21%
- %Inh (GRK7): 0%
- %Inh (GSK3A): 99.5%
- %Inh (GSK3B; 1 µM): 98.5%
- %Inh (HASPIN): 0%
- %Inh (HCK): 0%
- %Inh (HIPK1): 75%
- %Inh (HIPK2): 57%
- %Inh (HIPK3): 0%
- %Inh (HIPK4): 0%
- %Inh (HPK1): 8%
- %Inh (HUNK): 0%
- %Inh (ICK): 93.3%
- %Inh (IGF1R): 0%

Compound: Cc1nnc(-c2ccc3occ(-c4ccc(S(C)=O)cc4)c3n2)o1 (stereo not shown)
- %Inh (FYN): 0%
- %Inh (GAK): 5%
- %Inh (GCN2(Kin.Dom.2,S808G)): 0%
- %Inh (GRK1): 0%
- %Inh (GRK2): 0%
- %Inh (GRK3): 0%
- %Inh (GRK4): 33%
- %Inh (GRK7): 0%
- %Inh (GSK3A): 40%
- %Inh (GSK3B; [1]): 0%
- %Inh (HASPIN): 6%
- %Inh (HCK): 0%
- %Inh (HIPK1): 46%
- %Inh (HIPK2): 0%
- %Inh (HIPK3): 0%
- %Inh (HIPK4): 0%
- %Inh (HPK1): 0%
- %Inh (HUNK): 0%
- %Inh (ICK): 0%
- %Inh (IGF1R): 10%

Compound: Cn1ccc2ncnc(Oc3ccc(NC(=O)Nc4cncc(C(F)(F)F)c4)c(Cl)c3)c21
- %Inh (FYN): 0%
- %Inh (GAK): 0%
- %Inh (GCN2(Kin.Dom.2,S808G)): 0%
- %Inh (GRK1): 4%
- %Inh (GRK2): 0%
- %Inh (GRK3): 0%
- %Inh (GRK4): 11%
- %Inh (GRK7): 0%
- %Inh (GSK3A): 0%
- %Inh (GSK3B; [1]): 0%
- %Inh (HASPIN): 0%
- %Inh (HCK): 14%
- %Inh (HIPK1): 10%
- %Inh (HIPK2): 0%
- %Inh (HIPK3): 0%
- %Inh (HIPK4): 0%
- %Inh (HPK1): 0%
- %Inh (HUNK): 0%
- %Inh (ICK): 0%
- %Inh (IGF1R): 0%

Compound: CS(=O)c1ccc(-c2coc3ccc(-c4n[nH]c(=O)o4)cc23)cc1 (stereo not shown)
- %Inh (FYN): 0%
- %Inh (GAK): 0%
- %Inh (GCN2(Kin.Dom.2,S808G)): 21%
- %Inh (GRK1): 6%
- %Inh (GRK2): 0%
- %Inh (GRK3): 30%
- %Inh (GRK4): 19%
- %Inh (GRK7): 15%
- %Inh (GSK3A): 93.3%
- %Inh (GSK3B; [1]): 15%
- %Inh (HASPIN): 50%
- %Inh (HCK): 0%
- %Inh (HIPK1): 99.6%
- %Inh (HIPK2): 100%
- %Inh (HIPK3): 99.6%
- %Inh (HIPK4): 93.6%
- %Inh (HPK1): 1%
- %Inh (HUNK): 11%
- %Inh (ICK): 29%
- %Inh (IGF1R): 13%

Compound: Cn1ccc2ncnc(Oc3ccc(NC(=O)Nc4cnn(C(C)(C)C)c4)c(Cl)c3)c21
- %Inh (FYN): 0%
- %Inh (GAK): 0%
- %Inh (GCN2(Kin.Dom.2,S808G)): 23%
- %Inh (GRK1): 18%
- %Inh (GRK2): 2%
- %Inh (GRK3): 6%
- %Inh (GRK4): 3%
- %Inh (GRK7): 0%
- %Inh (GSK3A): 14%
- %Inh (GSK3B; [1]): 0%
- %Inh (HASPIN): 35%
- %Inh (HCK): 33%
- %Inh (HIPK1): 26%
- %Inh (HIPK2): 16%
- %Inh (HIPK3): 0%
- %Inh (HIPK4): 1%
- %Inh (HPK1): 5%
- %Inh (HUNK): 0%
- %Inh (ICK): 0%
- %Inh (IGF1R): 25%

Compound: COc1ccc(Nc2nccc(N3CCC(NC(=O)c4cccc(C#N)c4)C3)n2)cc1 (stereo not shown) [GSK1379730]
- %Inh (FYN): 0%
- %Inh (GAK): 0%
- %Inh (GCN2(Kin.Dom.2,S808G)): 2%
- %Inh (GRK1): 0%
- %Inh (GRK2): 3%
- %Inh (GRK3): 8%
- %Inh (GRK4): 0%
- %Inh (GRK7): 0%
- %Inh (GSK3A): 0%
- %Inh (GSK3B; [1]): 13%
- %Inh (HASPIN): 6%
- %Inh (HCK): 5%
- %Inh (HIPK1): 0%
- %Inh (HIPK2): 0%
- %Inh (HIPK3): 0%
- %Inh (HIPK4): 2%
- %Inh (HPK1): 42%
- %Inh (HUNK): 0%
- %Inh (ICK): 0%
- %Inh (IGF1R): 0%
